According to PubChem BioAssay (NCATS):
Records with an inconclusive call do not appear. Activity calls are given as the source filed them. Calls follow the shape of the dose curve; as a rule, active = well fitted inhibition curve with a large enough effect; inconclusive = small, poorly fitted or top-dose-only effect; inactive = flat fitted curve, though single readings scatter.

Assays:
Assay in all cases: qHTS profiling for inhibitors of Plasmodium falciparum proliferation (AID 504749); also: nearly all actives have a fitted effect of over 60% in size
AS120 = conditions: P. falciparum in erythrocytes, SYBR Green DNA, 72 h; series mostly up to 28.7 µM
In short: (§1)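 In a 72 h erythrocytic culture (37 C, humidified, 5% CO2) at 2.5% hematocrit and 0.3% starting parasitemia, compounds were tested; SYBR Green I in detergent lysis buffer stained parasite DNA overnight.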

ATS189 = conditions: P. falciparum in erythrocytes, SYBR Green DNA, 72 h; series mostly up to 28.7 µM
In short: as §1

ATS95 = conditions: P. falciparum in erythrocytes, SYBR Green DNA, 72 h; series mostly up to 28.7 µM
In short: as §1

CP185 = conditions: P. falciparum in erythrocytes, SYBR Green DNA, 72 h; series mostly up to 28.7 µM
In short: as §1

CP192 = conditions: P. falciparum in erythrocytes, SYBR Green DNA, 72 h; series mostly up to 28.7 µM
In short: as §1

CP194 = conditions: P. falciparum in erythrocytes, SYBR Green DNA, 72 h; series mostly up to 28.7 µM
In short: as §1

CP201 = conditions: P. falciparum in erythrocytes, SYBR Green DNA, 72 h; series mostly up to 28.7 µM
In short: as §1

CP237 = conditions: P. falciparum in erythrocytes, SYBR Green DNA, 72 h; series mostly up to 28.7 µM
In short: as §1

CP238 = conditions: P. falciparum in erythrocytes, SYBR Green DNA, 72 h; series mostly up to 28.7 µM
In short: as §1

CP265 = conditions: P. falciparum in erythrocytes, SYBR Green DNA, 72 h; series mostly up to 12.8 µM
In short: as §1

CP266 = conditions: P. falciparum in erythrocytes, SYBR Green DNA, 72 h; series mostly up to 12.8 µM
In short: as §1

CP286 = conditions: P. falciparum in erythrocytes, SYBR Green DNA, 72 h; series mostly up to 28.7 µM
In short: as §1

CP305 = conditions: P. falciparum in erythrocytes, SYBR Green DNA, 72 h; series mostly up to 28.7 µM
In short: as §1

DFO2036 = conditions: P. falciparum in erythrocytes, SYBR Green DNA, 72 h; series mostly up to 28.7 µM
In short: as §1

DIV30 = conditions: P. falciparum in erythrocytes, SYBR Green DNA, 72 h; series mostly up to 28.7 µM
In short: as §1

GB4 = conditions: P. falciparum in erythrocytes, SYBR Green DNA, 72 h; series mostly up to 28.7 µM
In short: as §1

HB3 = conditions: P. falciparum in erythrocytes, SYBR Green DNA, 72 h; series mostly up to 28.7 µM
In short: as §1

P94_40 = conditions: P. falciparum in erythrocytes, SYBR Green DNA, 72 h; series mostly up to 28.7 µM
In short: as §1

PC26 = conditions: P. falciparum in erythrocytes, SYBR Green DNA, 72 h; series mostly up to 28.7 µM
In short: as §1

TAB113 = conditions: P. falciparum in erythrocytes, SYBR Green DNA, 72 h; series mostly up to 28.7 µM
In short: as §1

Measured: Potency

CC(C)(O)C1C2OC(=O)C1[C@]1(O)C[C@H]3O[C@]34C(=O)O[C@H]2[C@]14C (stereo not given in full) (tested in a mixture with another compound)
inactive: AS120 | ATS189 | ATS95 | CP185 | CP192 | CP194 | CP201 | CP237 | CP238 | CP265 | CP266 | CP286 | CP305 | DFO2036 | DIV30 | GB4 | HB3 | P94_40 | PC26 | TAB113

CCCC[N+]1(C)C2CC(OC(=O)C(CO)c3ccccc3)CC1C1OC12 (stereo not given)
inactive: AS120 | ATS189 | ATS95 | CP185 | CP192 | CP194 | CP201 | CP237 | CP238 | CP265 | CP266 | CP286 | CP305 | DFO2036 | DIV30 | GB4 | HB3 | P94_40 | PC26 | TAB113

Oc1ccc2c3c1O[C@H]1[C@@H](O)CC[C@@]4(O)C(C2)N(CC2CCC2)CCC314 (stereo not given in full)
inactive: AS120 | ATS189 | ATS95 | CP185 | CP192 | CP194 | CP201 | CP237 | CP238 | CP265 | CP266 | CP286 | CP305 | DFO2036 | DIV30 | GB4 | HB3 | P94_40 | PC26 | TAB113

CNC(C)[C@@H](O)c1ccc(O)cc1 (stereo not given in full)
inactive: AS120 | ATS189 | ATS95 | CP185 | CP192 | CP194 | CP201 | CP237 | CP238 | CP265 | CP266 | CP286 | CP305 | DFO2036 | DIV30 | GB4 | HB3 | P94_40 | PC26 | TAB113
